Laboratory results as given in the supplement of paper PMC10127200.
Counter-ions that a name gives are not always drawn.

Legend:
Assay in all cases: Euclidean distance of Cell Painting phenotypic profile (signed KS, 77 features) to DMSO centroid (dimensionless distance); 5 or 10 uM (library dependent); higher = stronger phenotypic change vs DMSO (phenoactivity)
Conditions in all cases: 48 h
786-O = tested on: 786-O
Procedure, shortened: (§1)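 Five cancer lines, together with a healthy fibroblast line, received library compounds for 48 h at a library-dependent 10 or 5 uM and 0.1% DMSO final. Harmony then derived 77 features from confocal 20X images (9 fields/well) of the stained cells, scoring each as a signed Kolmogorov-Smirnov statistic against same-plate vehicle wells. After plate-position correction, correlation weighting and replicate averaging at the top dose, phenoactivity was taken as each profile's Euclidean distance to the median vehicle profile.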

A549 = tested on: A549
Procedure, shortened: as §1

DU145 = tested on: DU145
Procedure, shortened: as §1

FB = tested on: FB
Procedure, shortened: as §1

HEPG2 = tested on: HEPG2
Procedure, shortened: as §1

OVCAR4 = tested on: OVCAR4
Procedure, shortened: as §1

Structure (SMILES)	Euclidean distance (786-O)	Euclidean distance (A549)	Euclidean distance (DU145)	Euclidean distance (FB)	Euclidean distance (HEPG2)	Euclidean distance (OVCAR4)
CC1=C(C(=O)OCCN(Cc2ccccc2)c2ccccc2)C(c2cccc([N+](=O)[O-])c2)C(P2(=O)OCC(C)(C)CO2)=C(C)N1 (configuration not stated) [Efonidipine]	1.73	1.93	1.02	0.739	0.968	0.999
C/C(=C\C(=O)Nc1ccccc1C(=O)O)c1ccc2ccccc2c1	0.939	1.46	1.76	1.59	0.714	0.731
Nc1cccc2c1C(=O)N(C1CCC(=O)NC1=O)C2=O (configuration not stated) [Pomalidomide]	0.929	0.804	0.704	1.06	0.312	0.886
Cc1ccc(NC(=O)c2ccc(CN3CCN(C)CC3)cc2)cc1Nc1nccc(-c2cccnc2)n1 [Imatinib (STI571)]	1.85	1.68	1.9	2.04	1.78	1.48
C=CC(=O)Nc1cccc(Oc2nc(Nc3ccc(N4CCN(C)CC4)cc3)nc3ccsc23)c1	4.18	3.94	2.73	3.64	3.85	3.57
C=CC(=O)Nc1cc(Nc2nccc(-c3cn(C)c4ccccc34)n2)c(OC)cc1N(C)CCN(C)C [Osimertinib (AZD9291)]	4.93	4.24	4.29	5.35	5.16	4.21
O[C@@H](COc1cccc2ncccc12)CN1CCN(C2c3ccccc3[C@@H]3[C@H](c4ccccc42)C3(F)F)CC1 (some centres not stated)	1.12	1.33	0.754	0.764	0.675	1.43
CN(C)CCC(c1ccccc1)c1ccccn1 (configuration not stated) [Pheniramine Maleate]	0.54	1.02	0.777	0.632	0.694	1.34
CCc1cnn2c(NCc3ccc[n+]([O-])c3)cc(N3CCCC[C@H]3CCO)nc12	3.35	2.78	3.2	3.11	2.64	3.58
CCCCOc1nc(N)c2c(n1)N(Cc1cccc(CN3CCCC3)c1)CC(=O)N2	1.32	0.517	0.661	0.941	0.589	1
CC[C@H](NC(=O)[C@H](C)NC)C(=O)N1C[C@@H](O)C[C@H]1Cc1c(-c2[nH]c3cc(F)ccc3c2C[C@@H]2C[C@H](O)CN2C(=O)[C@H](CC)NC(=O)[C@H](C)NC)[nH]c2cc(F)ccc12 [Birinapant]	1.15	1.08	2.69	1.06	2.95	1.97
CCc1nc(C(N)=O)c(Nc2ccc(N3CCC(N4CCN(C)CC4)CC3)c(OC)c2)nc1NC1CCOCC1 [Gilteritinib (ASP2215)]	2.93	3.06	3.49	3.66	3.86	2.89
CC(=O)Nc1nc2c(Oc3cc(-c4ccc(C(F)(F)F)cc4)ncn3)cccc2s1	0.826	0.619	0.706	0.556	0.84	0.981
O=C1c2c(O)cccc2Cc2cccc(O)c21 [Dithranol]	2.26	0.754	1.2	2.24	0.979	2.04
CNS(=O)(=O)CCc1ccc2[nH]cc(C3CCN(C)CC3)c2c1 [Naratriptan]	1.48	0.741	1.01	0.996	0.943	1.33
CN1CCc2cc3c(cc2C(=O)Cc2ccc4c(c2C1)OCO4)OCO3 [Protopine]	0.844	1.36	0.606	0.616	1.3	1.68
COC(=O)[C@@H]1[C@H]2C[C@H]3c4[nH]c5ccccc5c4CCN3C[C@@H]2CC[C@@H]1O [Yohimbine HCl]	1.79	0.764	0.901	0.844	0.549	0.758
O=C(O)c1ccc(Nc2ncc3c(n2)-c2ccc(Cl)cc2C(c2c(F)cccc2F)=NC3)cc1	2.83	3.8	2.7	2.34	3.27	3.07
C[C@@H]1O[C@@H](Oc2c(-c3ccc(O)c(O)c3)oc3cc(O)cc(O)c3c2=O)[C@H](O)[C@H](O)[C@H]1O [Quercitrin]	1.05	1.14	0.64	1.09	0.738	0.915
Clc1ccc(CCC(Cn2ccnc2)Sc2c(Cl)cccc2Cl)cc1 (configuration not stated) [Butoconazole]	1.21	0.956	1.06	1.04	1.4	1.31
CN[C@H]1C(=O)N[C@@H]2Cc3ccc(cc3)Oc3cc4cc(c3O[C@@H]3O[C@H](C(=O)O)[C@@H](O)[C@H](O)[C@H]3NC(=O)CCCCCCCCC(C)C)Oc3ccc(cc3Cl)[C@@H](O)[C@@H]3NC(=O)[C@H](NC(=O)[C@@H]4NC(=O)[C@@H](NC2=O)c2cc(cc(O)c2Cl)Oc2cc1ccc2O)c1ccc(O)c(c1)-c1c(O[C@H]2O[C@H](CO)[C@@H](O)[C@H](O)[C@@H]2O)cc(O)cc1[C@@H](C(=O)NCCCN(C)C)NC3=O [Dalbavancin]	0.58	0.819	1.15	0.48	0.566	0.603
CC1(C)S[C@@H]2[C@H](NC(=O)[C@H](N)c3ccccc3)C(=O)N2[C@H]1C(=O)O [Ampicillin Trihydrate]	1.3	1.2	0.921	0.762	0.667	1.53
Oc1ccc([C@H]2COc3cc(O)ccc3C2)cc1 [Equol]	1.09	1.52	1.04	1.35	0.768	1.72
CCCC(CCC)C(=O)O [Valproic acid sodium salt (Sodium valproate)]	0.85	0.706	0.534	0.529	0.677	0.959

Structure (SMILES)	Euclidean distance (786-O)	Euclidean distance (A549)	Euclidean distance (DU145)	Euclidean distance (FB)	Euclidean distance (HEPG2)	Euclidean distance (OVCAR4)
CN1C[C@@H]2C[C@H]1CN2c1cc2c(cc1F)c(=O)c(C(=O)O)cn2C1CC1 [Danofloxacin Mesylate]	1.72	1.87	1.14	0.963	1.05	0.974
CC(/C=C/C(=O)NO)=C\[C@@H](C)C(=O)c1ccc(N(C)C)cc1 [Trichostatin A]	3.62	4.26	3.19	4.05	3.58	3.53
OC(CCCN1CCCCC1)(c1ccccc1)c1ccccc1 [Diphenidol HCl]	1.04	0.66	0.884	0.867	0.89	1.09
C=CC(=O)Nc1ccc2ncnc(Nc3cccc(Br)c3)c2c1	1.72	2.07	1.78	2.78	1.47	2.99
CC1(C)S[C@@H]2[C@H](NC(=O)[C@H](N)c3ccccc3)C(=O)N2[C@H]1C(=O)O [Ampicillin sodium]	1.18	0.444	1.06	0.59	0.55	1.15
CCOCCn1c(C2CCN(CCc3ccc(C(C)(C)C(=O)O)cc3)CC2)nc2ccccc21 [Bilastine]	1.25	1.12	1.37	0.933	0.505	0.894
CC1=C(/C=C/C(C)=C/C=C/C(C)=C\C(=O)O)C(C)(C)CCC1 [Isotretinoin]	1.68	1.11	1.24	1.94	1.63	1.46
CCOC(=O)/C=C(C)/C=C/C=C(C)/C=C/c1c(C)cc(OC)c(C)c1C [Etretinate]	0.891	0.993	1.22	1.15	1.14	1.85
CO/N=C(\C(=O)N[C@@H]1C(=O)N2C(C(=O)O)=CCS[C@H]12)c1csc(N)n1 [Ceftizoxime sodium]	0.557	0.807	1.33	1.07	0.578	0.958
CC(=O)OCC(=O)[C@@]1(O)CC[C@H]2[C@@H]3CCC4=CC(=O)C=C[C@]4(C)[C@H]3[C@@H](O)C[C@@]21C [Prednisolone Acetate]	1.1	2.13	2.13	1.96	0.76	2.1
CC(C)(C)C(=O)Oc1ccc(S(=O)(=O)Nc2ccccc2C(=O)NCC(=O)O)cc1 [Sivelestat (ONO-5046)]	0.847	0.693	0.861	1.16	0.614	0.797
N#C/C(=C1/SC[C@@H](c2ccc(Cl)cc2Cl)S1)n1ccnc1 [Luliconazole]	1.47	1.03	0.686	1.08	0.589	1.1
C[C@@H](c1nc(-c2ccc(C#N)cc2)cs1)[C@](O)(Cn1cncn1)c1cc(F)ccc1F [Isavuconazole]	1	1.45	1.02	0.654	1.55	1.43
CCN(CC)CCCC(C)Nc1c2ccc(Cl)cc2nc2ccc(OC)cc12 (configuration not stated) [Quinacrine Dihydrochloride Dihydrate]	4.25	5.06	4.71	6.12	4.78	4.71
N#CC(c1ccnc(OCc2ccc(CN3CCOCC3)cc2)n1)c1nc2ccccc2s1 (configuration not stated) [Bentamapimod]	1.54	1.83	1.31	1.81	1.38	1.36
COc1ccc2cc(C(=O)O)ccc2c1 [6-Methoxy-2-naphthoic acid]	0.861	0.63	0.683	1.15	0.634	1.19
CN[C@@H]1[C@@H](O)[C@@H](O[C@@H]2[C@@H](O)[C@H](O[C@H]3OC(CN)=CC[C@H]3N)[C@@H](N)C[C@H]2N)OC[C@]1(C)O [Sisomicin sulfate]	1.2	1.53	0.985	0.996	0.672	1.05
C[C@H](CCC(=O)O)[C@H]1CC[C@H]2[C@@H]3C[C@H](O)[C@@H]4C[C@H](O)CC[C@]4(C)[C@H]3CC[C@]12C [Hyodeoxycholic acid (HDCA)]	1.08	0.973	0.585	0.898	0.401	1.37
O=P(O)(O)C(O)(Cn1ccnc1)P(=O)(O)O [Zoledronic Acid]	0.951	1.23	0.9	1.37	2.13	1.11
CC(C)[C@H]1CC[C@H](C(=O)N[C@H](Cc2ccccc2)C(=O)O)CC1 [Nateglinide]	2.04	1.19	1.17	0.97	0.589	1.71
COc1cc2c(cc1OC)CN(CCc1ccc(NC(=O)c3cc(OC)c(OC)cc3NC(=O)c3cnc4ccccc4c3)cc1)CC2 [Tariquidar]	0.987	1.26	1	1.17	0.844	1.04
O=C(NCCN1CCOCC1)Nc1nc2ccc(Sc3nnc4ccc(-c5ccc(F)cc5)nn34)cc2s1	1.21	1.01	1.2	1.23	0.646	1.15
CC(C)c1cc(-c2ccc(F)c3ccccc23)nc(N)n1	0.8	0.73	0.946	0.742	1	1.28
